# In ChEMBL document CHEMBL3988442, “University of Dundee, Small-Polar-MMV Screening Library” (2021):
# In all, about 69,000 compounds went through this assay and about 950 (1.4%) showed an effect of 50% or more. For the sample, strong results were picked, then their nearest neighbours and some compounds at random.
# Tested on: Mycobacterium tuberculosis
# Test: Cornell M. t heat shock assay; note: in the data most compounds retested in dose-response had high values
# Format: functional, organism-based
# Design: dose or concentration left out as unconfirmed
row,SMILES,Percent Effect
1,Cc1nc(CN2CCCN(C(=O)COCC3CC3)CC2)cs1,36.12%
2,O=c1oc2ccccc2n1CCN(CC1CCOC1)C1CC1 (stereo not drawn),-26.82%
3,CCC(=O)Nc1ccc2c(c1)C1(CCOCC1)CN2CCF.O=C(O)C(F)(F)F,28.61%
4,FC(F)(F)c1ccc2nc([C@H]3CCN(C4CCOCC4)C3)[nH]c2c1,5.789%
5,CCn1ccnc1CNCC(c1ccc(C)s1)N1CCOCC1 (stereo not drawn),-18.67%
6,Cc1noc(NC(=O)c2ccc(OC(F)(F)F)cc2)n1,102.9%
7,Fc1cnc(N2CCO[C@H]3[C@H](OCC4CCOCC4)CC[C@@H]32)nc1.O=C(O)C(F)(F)F,47.96%
8,O=C(N1CCCO1)[C@@]12CCO[C@@H]1CCN(Cc1cccs1)C2.O=C(O)C(F)(F)F,-21.11%
9,O=C(NCCc1ccccn1)[C@@]12CCO[C@@H]1CCN(c1ncccn1)C2,-5.799%
10,COc1ccc(CN2C[C@@H]3OCCN(CC4CCCO4)[C@@H]3C2)cc1.O=C(O)C(F)(F)F.O=C(O)C(F)(F)F (stereo partly drawn),2.354%
11,Cl.c1cnc(Nc2cc(CCC3CCCNC3)ccn2)cn1 (stereo not drawn),5.615%
12,COCC(=O)N(C)Cc1nc(N2CCCC2)ncc1-c1ccncc1.Cl,-16.19%
13,CC(NC(=O)NCc1ccccc1)(C(=O)O)c1ccco1 (stereo not drawn),-8.455%
14,O=C(CN1CCCS1(=O)=O)Nc1ccc(OC(F)F)cc1,-14.39%
15,NC(=O)CN1CCCC1c1csc(Nc2cnccn2)n1 (stereo not drawn),58.45%
16,Cc1cc(C)n(CC2CCCN2CC(=O)Nc2cc(C(C)C)no2)n1 (stereo not drawn),66.41%
17,Cc1c[nH]nc1C1CCCN1Cc1ncc[nH]1.O=CO (stereo not drawn),-1.504%
18,COCc1ccccc1CNc1nnc(C)c(C)c1C#N,28.24%
19,OC1(CN2CCCC2)CCCN(Cc2c[nH]c(CC3CCCC3)n2)C1 (stereo not drawn),109.3%
20,Cc1cccc(CN2CCc3nnc(CO)n3CC2)n1.O=C(O)C(F)(F)F,-11.61%
21,N#Cc1cccc(CN2CC[C@@H]3[C@@H]2CC(=O)N3CCN2CCCC2)c1.O=C(O)C(F)(F)F.O=C(O)C(F)(F)F,-3.152%
22,CS(=O)(=O)N1CCN(c2ccc3ccc(C(=O)NC4CC4)cn23)CC1,20.39%

row,SMILES,Percent Effect
1,Cc1nc(COc2ccc(CNCCn3cccn3)cc2)cs1,-21.22%
2,Clc1ccc(OCCNC2(c3ccc(Br)cc3)CCOCC2)cc1,73.72%
3,CC(C)(C)c1cn2c(n1)C(CNCc1ccccn1)CCC2 (stereo not drawn),70.45%
4,c1ccc(Cc2nc(CNCCn3cccn3)cs2)cc1,96.34%
5,COCC1CC2(CCN(c3cccc(C)n3)CC2)CN1C(C)C.O=C(O)C(F)(F)F.O=C(O)C(F)(F)F (stereo not drawn),24.58%
6,CCc1ncnc2c1CCN(CC(=O)N(C)C)CC2.O=C(O)C(F)(F)F,-2.001%
7,COc1ccc(CN2CCn3cccc3C2C)cc1F (stereo not drawn),13.47%
8,CC(c1cccc(-c2ncccc2F)c1)N(C)C (stereo not drawn),76.79%
9,Cc1nc(NC(C)C)nc2c1CN(Cc1nccn1C)CC2,12.34%
10,Cc1nnc(N2CCOC(C)(C(=O)N(C)C)C2)c2ccccc12 (stereo not drawn),0.5691%
11,c1ccc(CN2CCN(c3ccc4nncn4n3)CC2)nc1,6.511%
12,COc1ccc(-c2cnc3c(c2)CN(C2CC2)C(=O)CCN3)cc1,36.55%
13,Cc1nc(CN(C)C2CCN(Cc3cccc4cccnc34)C2)no1 (stereo not drawn),19.87%
14,O=C(O)C(F)(F)F.O=C(O)C(F)(F)F.O=C1COC2(CCN(Cc3cccnc3)CC2)CN1,-2.798%
15,O=C(C1CCCCO1)N1CCc2ncnc(NCc3ccon3)c2CC1 (stereo not drawn),17.45%
16,CCCn1cc(-c2cc(-c3ccoc3)c(C#N)c(N)n2)c(C)n1,75.39%
17,CCc1nccn1-c1cccc(C2CCCN2)n1.Cl.Cl (stereo not drawn),8.16%
18,Cn1cc(-c2nc(CNCCn3cccn3)cs2)cn1,-4.068%
19,N#CCCN(Cc1ccco1)C(=O)c1ccc(OCC2CC2)cc1,14.1%
20,COCCN(CCOC)C(=O)c1cn(C(C)(C)C)c2ncccc12,20.52%
21,CC(=O)N1CCN(c2cc(C3CCNCC3)ccn2)CC1.Cl.Cl,2.778%
22,Cc1cc(NCCCNS(C)(=O)=O)nc2ccccc12,-11.41%

row,SMILES,Percent Effect
1,Cc1nc(C2CCCN2Cc2nccn2CC(F)(F)F)no1 (stereo not drawn),-9.202%
2,O=C(Nc1cccnc1-n1cc(Cl)cn1)C1CCCC1,16.14%
3,O=C(O)C(F)(F)F.O=C(c1cccc(O)c1)N1CCC2(CCN2c2ncccn2)C1 (stereo not drawn),1.113%
4,CCC(C)NS(=O)(=O)Cc1cccc(NC(=O)C2=CCCC2)c1 (stereo not drawn),26.24%
5,CCc1cc(N2CCC(n3cc(C(=O)NCC(C)C)nn3)CC2)ncn1,7.459%
6,Cc1ncsc1C(=O)NCc1ccnc(OCC(F)(F)F)c1,-36.25%
7,COc1ccc(C)nc1NC(=O)CCc1c(C)nn(C)c1C,-18.22%
8,CCC(CN1CCOCC1)n1cncc1-c1ccc2c(c1)CCCN2C.Cl (stereo not drawn),16.42%
9,O=C(O)C(F)(F)F.O=C(c1cocn1)N1C[C@H]2CCC[C@@]2(COc2ccccn2)C1,21.2%
10,O=C(O)C(F)(F)F.c1cc(-c2ccc3nc(C4CCN(CC5CC5)CC4)nn3c2)cs1,-34.74%
11,COCC1Cn2nnc(-c3cnn(C)c3)c2CN1Cc1ccoc1.O=C(O)C(F)(F)F (stereo not drawn),5.008%
12,Cc1nc(Nc2ncc(C)s2)cc(C2CCCN2S(C)(=O)=O)n1 (stereo not drawn),-9.231%
13,O=C(O)CCC(=O)N1CCC(c2noc3cc(F)ccc23)CC1,69.92%
14,CN1CC(=O)N(c2ccsc2)CC12CCN(C(=O)Nc1ccccc1)C2.O=C(O)C(F)(F)F (stereo not drawn),-18.81%
15,Cc1ccc(CN2CCC3(CCN(c4cnn(C)c4)C3=O)C2)s1.O=C(O)C(F)(F)F (stereo not drawn),-24.12%
16,c1cncc(-c2ccc3c(c2)CCC32CCNCC2)c1,88.51%
17,COCC(=O)N1CCC2(CC1)CNc1ccc(F)cc12.O=C(O)C(F)(F)F,-6.982%
18,CCc1nc(N)nc(N2CCCC3(CN(C)C(=O)O3)C2)c1C (stereo not drawn),-1.052%
19,O=C(CCn1c(=O)oc2ccccc21)NCC(O)c1ccc(F)c(F)c1 (stereo not drawn),64.78%
20,CC(=O)N1N=C(c2cccs2)OC1C(=O)Nc1ccccc1 (stereo not drawn),6.727%
21,Cc1c(Cl)c(CN2CCCC2Cn2cncn2)nc2ccccc12 (stereo not drawn),54.06%
22,COc1ccc(CN2CCCC(N3CCCC3)C2)cc1Cn1cncn1 (stereo not drawn),-42.58%

row,SMILES,Percent Effect
1,OC(CN(Cc1ccccc1)Cc1ccccn1)c1cccs1 (stereo not drawn),66.35%
2,c1ccc(Oc2cccc(OC34CCCN(CC3)C4)c2)cc1 (stereo not drawn),91.1%
3,CCSc1ccccc1C(=O)N(CCOC)Cc1ccoc1,-23.21%
4,O=C(NC1CCCC1)c1nc2c(o1)CN(C(=O)CCO)C2,6.229%
5,CS(=O)(=O)N1CCC2(CC1)CC(NCc1ccco1)c1ccccc12.O=C(O)C(F)(F)F (stereo not drawn),55%
6,CCC(CNC(=O)c1ccc(=O)[nH]n1)N1CCc2ccccc2C1 (stereo not drawn),-4.669%
7,Cc1nc(CN2C(=O)CCC23CCN(Cc2ccoc2)CC3)cs1.O=C(O)C(F)(F)F.O=C(O)C(F)(F)F,-26.87%
8,Cc1ccoc1C(=O)N1CCn2nnc(COc3cccnc3)c2C1.O=C(O)C(F)(F)F,-27.69%
9,Cc1cccc(CN2CCc3nnc(CN4CCCCC4)n3CC2)n1.O=C(O)C(F)(F)F.O=C(O)C(F)(F)F,-5.727%
10,CN(C)CCOCc1nnc2n1CCN(Cc1ccoc1)CC2.O=C(O)C(F)(F)F.O=C(O)C(F)(F)F,-36.04%
11,CC(C)CCNc1nc(C(=O)NC2CC2)cs1,15.23%
12,O=C(NCCc1cccs1)[C@H]1CO[C@H]2CCNC[C@H]2C1.O=C(O)C(F)(F)F,0.5431%
13,CC(Nc1nc(-c2ccccc2)nc2c1CCNCC2)c1cccnc1 (stereo not drawn),73.2%
14,Cc1cnccc1-c1cnn(CCNC(=O)c2cccnc2)c1C1CC1.Cl,-20.8%
15,CN(C)C(=O)N1C[C@@H]2CC[C@H](C1)N(Cc1nnc(C3CC3)o1)C2,104.3%
16,c1ccc(-c2cc(CN3CCCC(Cn4cncn4)C3)on2)cc1 (stereo not drawn),-1.952%
17,O=C(O)Cn1ccc(=O)c2ccc(Cl)cc21,-0.616%
18,COCCN1C[C@@H]2[C@@H](OC)CCN(Cc3ccsc3)[C@@H]2C1.O=C(O)C(F)(F)F.O=C(O)C(F)(F)F,-56.24%
19,CN(C)C(=O)CN1CCCC2(CCN(c3ccsc3)C2=O)C1.O=C(O)C(F)(F)F (stereo not drawn),-10.79%
20,O=C(NCc1cccnc1)N[C@H]1CC[C@@]2(CCC(=O)N2CC2CC2)CC1.O=C(O)C(F)(F)F,35.19%
21,Cc1nn(C)c(C)c1CCn1cncc1-c1ccc2c(c1)CC(C)N2C.Cl (stereo not drawn),15.02%
22,CCS(=O)(=O)NC[C@]12COC[C@H]1CN(Cc1cccc(OC)c1)C2.O=C(O)C(F)(F)F,-11.48%
